Records with an inconclusive call do not appear. Unmarked numbers belong to inactive results. Calls of active or inactive are those of the source. Calls come from the whole dose curve; as a rule, active = well fitted activation curve with a large enough effect; inconclusive = small, poorly fitted or top-dose-only effect; inactive = no such curve, though single readings can be large or run the other way.
Potency is the fitted concentration of half-maximal effect.

A short description of the experiment: qHTS assay for re-activators of p53 using a Luc reporter: Hit Validation. For activation: 0% is about no effect. Note: nearly all actives have a fitted effect of over 75% in size. The following applies: p53-responsive luciferase reporter cells, luminescence, H1299 line expressing heat-sensitive Ala138Val p53; series mostly up to 46.1 µM. A digest of the protocol: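 Hit confirmation with a 1:5 dilution series, at 37 deg C for 24 hrs, in H1299 cells co-expressing temperature-sensitive p53-A138V and p53-responsive luciferase. Nocodazole served as control; luminescence read after 10 min with detection reagent.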
Regarding `CCn1c(=N)n(CCOc2ccc(OC)cc2)c2ccccc21`, the Potency result was “inactive”. Same read-out and setting: the value for `CC1(C)CC(=O)CC(=O)/C1=N\Nc1c(Cl)cc(Cl)cc1Cl` was “inactive”. Turning to `CCc1nnc(NC(=O)CCC(=O)Nc2ccccc2)s1`, the Potency entry is “inactive”.

Turning to `Cc1ncsc1C(=O)Nc1nc2c(s1)CCCC2`, the Potency is 1.84 µM (active). Same read-out and setting: the same measure for `O=C(NNC(=O)c1cccnc1SCc1cccc([N+](=O)[O-])c1)c1ccccn1`: “inactive”; for `CCOc1ccc(NC(=O)c2cnsn2)cc1`: 2.31 µM (active).

For the compound `COc1ccc(CCC(=O)NC(C)C2CCCO2)cc1` (stereo not drawn), the Potency entry was “inactive”. Consider `COc1cc(N/N=C/c2ccccc2O)ncn1`, for which the Potency was 25.9 µM (active).

For `Cn1c(-c2ncc(F)cc2F)cc2onc(-c3c(F)cccc3Cl)c2c1=O`, the Potency was 2.59 µM (active). The same measure, in the same setting: the value for `C/C(=N\NC(=S)NC1CCCCC1)c1ccccc1` was “inactive”. Still for that read-out and setting: the value for `COc1ccc(-n2nc([N+](=O)[O-])c(=NCc3ccco3)n2O)cc1` was “inactive”.

On to `Cc1cccc(C)c1NC(=O)CC(NCc1ccco1)C(=O)O` (stereo not drawn), for which the activation was -13.7% [at 9.22 µM]. Take `N#C/C(=C\c1ccc(OCc2ccc(Br)cc2)cc1)C(=O)Nc1cccc(C(=O)O)c1`: the Potency was 2.91 µM (active).

`C=CCNC(=S)N/N=C(\C)c1ccccn1`: the Potency was 6.51 µM (active). On the same count and under the same terms, the value for `Clc1ccc(-c2cn3cc(Br)ccc3n2)cc1Cl` was 0.206 µM (active). Turning to `COc1cccc(/C=N/NC(=O)c2nc(-c3ccccc3)cc(-c3ccccc3)n2)c1O`, the activation was -23.6% [at 9.22 µM]. `COc1cc(OC)cc(C(=O)NNC(=O)c2ccccn2)c1`: the Potency entry was “inactive”. The same measure, in the same setting: the same measure for `CC(C)(C)NC(=O)C(c1ccc(Cl)cc1)N(CCO)C(=O)c1snc(C(N)=O)c1N` (stereo not drawn): “inactive”. As for `COc1cc(C(C)=O)ccc1Oc1ncnc2c1cnn2-c1ccc(F)cc1`, the Potency result was “inactive”. With `O=C(NNC(=O)c1ccc(Cl)cc1Cl)c1ccncc1`, the activation is -28.8% [at 9.22 µM].

In the case of `O=C(CCS(=O)(=O)c1ccccc1)Nc1nc2c(s1)CCCC2`, the Potency result is “inactive”.

In the case of `CCN(CC(=O)NCc1cccs1)c1ccc(S(=O)(=O)N2CCOCC2)cn1`, the Potency result was “inactive”.

Turning to `Cc1cccc(NC(=O)c2oc3c(c2C)C(=O)CC(C)(C)C3)n1`, the Potency entry is “inactive”.

Regarding `O=C(NCc1ccc(-c2nc3ccccc3s2)cc1)c1cc2ccccc2o1`, the Potency result is “inactive”. Same read-out and setting: the value for `CCCN1CCC(NC(=O)Cc2ccc(C)cc2)CC1` was “inactive”; that for `C/C(Cn1nnc([N+](=O)[O-])n1)=N\NC(=O)c1ccc(C)cc1` was “inactive”; that for `c1ccc(-c2csc(Nc3ncccn3)n2)cc1` was 2.31 µM (active).

Consider `CCOC(=O)c1cc(-c2ccccc2)sc1NC(=O)CC`, for which the Potency result is “inactive”. Same read-out and setting: the same measure for `CCN(CC)C(=O)CSC(=Nc1ccccc1F)NC#N`: 14.6 µM (active).

`COCCn1c(C)cc(C(=O)CSc2nc3ccccc3s2)c1C`: the activation is 130% [at 9.22 µM]. Consider `COc1ccc(C(=O)Nc2nnc(C(F)(F)F)s2)cc1`, for which the Potency is 10.3 µM (active). On the same count and under the same terms, the value for `O=C(CC1SC(N2CCCC2)=NC1=O)Nc1ccc(C(=O)Nc2ncccc2O)cc1` (stereo not drawn) was 16.4 µM (active); that for `N#C/C(=C\c1ccccc1[N+](=O)[O-])c1nc(C2CC2)cs1` was 23.1 µM (active). Still for that read-out and setting: the value for `Cc1cc(N2CCCCC2)n2ncc(-c3ccc(Cl)cc3)c2n1` was 0.82 µM (active). Same read-out and setting: the value for `O=C(CN1C(=O)COc2ccccc21)Nc1ccc(F)cc1` was “inactive”. Turning to `CC(C)(C)c1ccc(/C=C2\SC(=O)N(CCNC(=O)c3cccc(S(=O)(=O)N4CCOCC4)c3)C2=O)cc1`, the Potency was 1.84 µM (active). As to `C=CCn1c(C)cc(C(=O)COC(=O)c2ccc(N)c([N+](=O)[O-])c2)c1C`, the Potency is 0.411 µM (active). The same measure, in the same setting: the value for `CC(C)C(=O)OCC(=O)Nc1ccc(N=Nc2ccccc2)cc1` was 5.8 µM (active).

Source of the values: PubChem BioAssay AID624305 (National Center for Advancing Translational Sciences (NCATS), 2012).
